Data published in PubChem BioAssay (NCATS).
Results filed as inconclusive are left out. A call without a number means that no potency is given here. Activity calls are given as the source filed them. Calls come from the whole dose curve; as a rule, active = well fitted inhibition curve with a large enough effect; inconclusive = small, poorly fitted or top-dose-only effect; inactive = flat fitted curve, though single readings scatter.

These compounds were tested against Calcium and integrin-binding protein 1 (Homo sapiens) (UniProt Q99828) (assay: Primary qHTS for Identification of Calcium Integrin Binding Protein 1 (CIB1) Competitor (AID 1508620;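 note: GST tagged CIB1 binding a fluorescein labelled alphaIIb integrin peptide tracer; top concentration of the series differs between compounds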)). Settings: CIB1-GST / FITC-alphaIIb peptide fluorescence polarization; series mostly up to 114 µM.
How it was run: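 Fluorescence polarization competition: CIB1-GST (1 uM final) preincubated with compound 15 min at room temperature, then FITC-labeled alphaIIb peptide (100 nM final) added for another 15 min. Polarization read at Ex 480/Em 540.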

Sequence of Calcium and integrin-binding protein 1 (Homo sapiens) (Q99828 whole entry, looked up): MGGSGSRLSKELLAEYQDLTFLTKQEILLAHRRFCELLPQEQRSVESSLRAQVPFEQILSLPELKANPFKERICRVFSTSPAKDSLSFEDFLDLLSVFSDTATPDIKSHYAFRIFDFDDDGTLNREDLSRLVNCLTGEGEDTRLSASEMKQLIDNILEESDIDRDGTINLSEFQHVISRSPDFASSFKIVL

Structure (SMILES) | Potency
O=C1CCCC2=C1[C@@]1(CCC(c3ccccc3)C1)N=C(Nc1nc3ccccc3o1)N2 (stereo partly drawn) | inactive
O=C(Nc1ccc2ccccc2c1)Nc1nnc(C2CCCCC2)s1 | inactive
Fc1ccc(-c2ccc(Nc3nc(-c4ccncc4)nc4ccccc34)cc2F)cc1 | inactive
COc1ccc(-c2cncc(NC(=O)c3cccs3)c2)cc1OC | inactive
CCOC(=O)c1nn(-c2ccccc2)c(=O)c2c(N)scc12 | inactive
O=C(Nc1ccc(Cl)c(Cl)c1)N1CCN(c2ccncc2)CC1 | inactive
COc1cccc(NC(=S)N2CCN(c3cccc(Cl)c3Cl)CC2)n1 | inactive
Cc1cccc(Nc2nn3c(=O)c4ccccc4nc3s2)c1 | inactive
CC(C)Nc1cccc(S(=O)(=O)N2CCCN(S(=O)(=O)c3ccc4c(c3)OCCO4)CC2)c1 | inactive
O=C(O)c1ccc(S(=O)(=O)N[C@H](Cc2ccccc2)C(=O)O)cc1 | inactive
O=C(O)c1ccc(O)c2ncc(-c3ccc(C(=O)N4CCNCC4)cc3)cc12 | inactive
Cc1cc(C)n2ncc(C(=O)Nc3ccc(S(C)(=O)=O)cc3)c2n1 | inactive
COCc1nn2c(=O)cc(N3CCNCC3)nc2s1 | inactive
[O-][n+]1onc(-c2ccccc2)c1/C=N/O | inactive
O=C(Nc1cccc(-c2nn3c(=O)cc(N4CCNCC4)nc3s2)c1)c1ccon1 | inactive
Cc1ccsc1CN(C)c1ncnc2ccc(-c3oc(-c4ccccc4)nc3C)cc12 | inactive
O=C1CCc2cc(S(=O)(=O)Nc3ccc4ccccc4c3)ccc2N1 | inactive
CC(=O)c1ccc(N2CCN(S(=O)(=O)c3ccc4[nH]c(=O)oc4c3)CC2)cc1 | inactive
